Compound activity deposited in PubChem BioAssay by several laboratories.
esBAF inh: Bmi1 luciferase reporter increase in mESCs, primary screen, esBAF inhibitor project, mouse ES cells, Bmi1 luciferase knock-in, single point. 24 h; 100% = twice the neutral-well signal. reporter increase, % at 12.5 µM. 350,000 tested, 2% active; in the data active means activation above about 40%; inconclusive means no clear call, values can overlap the other calls;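 further: 0% = median of the plate's neutral control wells and 100% = double that signal; a rise in the Bmi1 reporter signal indicates esBAF inhibition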
FXN GAA850 act: FXN promoter activators, primary screen, cell-based, luciferase luminescence, HEK293 lucGAA850; HEK293 lucGAA850 FXN promoter luciferase reporter, 24 h; percent of 10 µM SAHA response; activation, % at 6 µM; 360,000 tested, 0.56% active; AID 540364, 2011;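 active means activation above the average of all compounds screened plus 3 SD, cutoff fixed separately per campaign, cut at about 7.5% in these data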;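 further: 0% = DMSO wells and 100% = 10 µM SAHA wells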
C2C12 statin: suppressors of statin myotoxicity in C2C12 myotubes, primary screen, cell-based, single point, plate reader; 330,000 tested, 0.78% active; rescue of ATP level, % at 7.49 µM; C2C12 myotubes + simvastatin, ATP luminescence, 48 h; scaled: DMSO 0, geranylgeraniol control 100;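 active means mean ATP rescue above about 67%, or every replicate alone reaching that limit, limit read from the data, passing the limit was not always enough; inconclusive means no clear call, values can overlap the other calls; inactive means mean under the limit and some replicate under it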;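 further: myotubes were challenged with 10 µM simvastatin during compound exposure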
MITF act: activators of MITF-driven TRPM1 promoter reporter, primary screen, cell-based, SK-MEL-5, luciferase, single point; SK-MEL-5 TRPM1-promoter luciferase, 24 h; % of positive control, neutral wells = 0; activation, % at 12.5 µM; 300,000 tested, 0.75% active; AID 588334, 2011;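 active means mean activation of at least 80% with every replicate also reaching 80%; inconclusive means mean reaches 80% but some replicate falls short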;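 further: 0% = neutral control wells and 100% = parthenolide positive control wells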
Wnt act: Wnt/beta-catenin pathway activators, primary screen, cell-based, plate reader, single point. 300,000 tested, 1.2% active. activation, % at 9.35 µM. Wnt/beta-catenin reporter cell assay, activator; in the data active means activation above about 30%, passing the limit was not always enough; inconclusive means no clear call, values can overlap the other calls;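 further: 0% = neutral control wells and 100% = positive control wells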
Starred values were filed as active, the others as inactive. In the library only some 3.3% were active in any assay of this set; here they are far more common.

COc1ccc(C(=O)/C=C/c2ccc(OC)cc2OC)c(O)c1 was read as esBAF inh 88*, FXN GAA850 act 2, C2C12 statin 9, MITF act 93* and Wnt act 1.
CN(C)c1ccc(/C=N/NC(=O)c2ccn(C)n2)cc1 was read as FXN GAA850 act 2, MITF act 44 and Wnt act 34*.
`COc1ccc(C2Nc3ccccc3C(=O)N2c2ccc(C)cc2)cc1Cn1nc(C)c([N+](=O)[O-])c1C` (configuration not stated) gave esBAF inh 86*, FXN GAA850 act 7, C2C12 statin -18, MITF act 90* and Wnt act 16.
For CC(C)C#Cc1ccc2c(c1)O[C@@H](CN(C)C(=O)NC(C)C)[C@@H](C)CN([C@@H](C)CO)S2(=O)=O the results were esBAF inh -1 and C2C12 statin 37.
For O=C(c1ccncc1)N1C[C@H]2[C@@H](c3ccccc31)[C@H](CO)N2C(=O)c1ccccc1F the results were esBAF inh -2 and C2C12 statin -10.
Screening Cc1cc(C)nc(NC(=S)NC(=O)c2ccccc2)n1 returned esBAF inh 27, FXN GAA850 act 4, C2C12 statin 5 and Wnt act 3.
Screening O=C(CN1CCOCC1)NCC[C@H]1CC[C@H](NC(=O)Cc2ccccn2)[C@@H](CO)O1 returned esBAF inh 1 and C2C12 statin -12.
Screening Cc1ccccc1OCc1nc(-c2ccc(NC(=O)c3ccco3)cc2)no1 returned esBAF inh 27, FXN GAA850 act 5, C2C12 statin inconclusive, MITF act 103* and Wnt act -1.
Screening Cc1noc(C)c1NC(=O)Nc1ccc2c(c1)C(=O)N([C@H](C)CO)C[C@H](C)[C@@H](CN(C)S(=O)(=O)c1c(C)noc1C)OCCCC[C@@H](C)O2 returned esBAF inh 6 and C2C12 statin 20.
Nc1ccccc1C(=O)NN=Cc1cccc([N+](=O)[O-])c1 was read as esBAF inh inconclusive, C2C12 statin -2 and Wnt act 39*.
For CCN(C(=O)c1cc2c(=O)n3ccccc3nc2s1)C1CCCCC1 the results were esBAF inh 58*, FXN GAA850 act 3, C2C12 statin -15, MITF act 36 and Wnt act 10.
Screening Cc1cc(=O)[nH]c(SCC2(O)C3CC4CC(C3)CC2C4)n1 (configuration not stated) returned esBAF inh -4, FXN GAA850 act -1, C2C12 statin 113* and Wnt act 1.
`O=C(C[C@@H]1C[C@@H]2c3cc(NC(=O)C4CCOCC4)ccc3O[C@@H]2[C@H](CO)O1)NC1CCCC1` gave esBAF inh 6 and C2C12 statin 6.
`CC(=O)n1nc(-c2ccccc2)cc1-c1ccccc1` gave FXN GAA850 act 6, MITF act 53 and Wnt act 64*.
`COc1ccc(/C=C2\CCn3c2nc2ccccc2c3=O)cc1OC` gave esBAF inh 43*, FXN GAA850 act 6, C2C12 statin 7 and MITF act 94*.
Screening COCOCCn1cc(CN2CCS(=O)(=O)N(Cc3ccc(-c4ccc(Cl)cc4)cc3)C(CC(C)C)C2=O)nn1 (configuration not stated) returned esBAF inh 5, FXN GAA850 act -1, C2C12 statin 4 and Wnt act -5.
CC(=O)c1ccc(OCC(O)CN2CCN(Cc3ccccc3)CC2)cc1 (configuration not stated) was read as esBAF inh 1, FXN GAA850 act 2, C2C12 statin 9, MITF act 2 and Wnt act 0.
`O=C(NNC(=S)Nc1ccccc1)C1CC1` gave esBAF inh -4, FXN GAA850 act 1, C2C12 statin -4 and MITF act 6.
`CN1c2ccc(-c3cccc(C#N)c3)cc2[C@H]2[C@H](CCN2S(=O)(=O)c2ccccc2)[C@H]1CO` gave esBAF inh -3 and C2C12 statin -9.
For Cc1ccc(C(=O)NCCc2c[nH]c3ccccc23)s1 the results were esBAF inh 56*, FXN GAA850 act 4, C2C12 statin -11 and Wnt act 30.
Screening CN1c2ccc(C#Cc3cccnc3)cc2[C@@H]2[C@@H](CCN2C(=O)c2cccc(F)c2)[C@H]1CO returned esBAF inh 1 and C2C12 statin 9.
`CO[C@@H]1CN(C)C(=O)c2ccc(NC(=O)Nc3ccc(Cl)cc3)cc2OC[C@H](C)N(C(=O)Nc2c(C)noc2C)C[C@@H]1C` gave esBAF inh 1 and C2C12 statin 3.
COc1ccc(NC(=O)N(C)C[C@@H]2OCCCC[C@@H](C)Oc3ccc(NC(=O)CCC(F)(F)F)cc3C(=O)N([C@@H](C)CO)C[C@H]2C)cc1 was read as esBAF inh 0 and C2C12 statin -3.
For O=C(NC(=S)NC1CCCCC1)c1ccc(F)cc1 the results were esBAF inh 60*, FXN GAA850 act 7, C2C12 statin -8, MITF act 59 and Wnt act 21.
For Cc1cccc(-c2nc(C#N)c(N3CCC(C)CC3)o2)c1 the results were esBAF inh 10, FXN GAA850 act 0, C2C12 statin 14, MITF act -1 and Wnt act 18.
`O=C(Nc1ccc(F)cc1)N[C@H]1CC[C@@H](CCNS(=O)(=O)c2cccc(Cl)c2)O[C@H]1CO` gave esBAF inh 3 and C2C12 statin -4.
For Cn1c(NCc2cccs2)nc2ccccc21 the results were esBAF inh 50*, FXN GAA850 act 2, C2C12 statin 13 and MITF act 32.
`COc1ccc2c(n1)Sc1nc3ccccc3nc1N2` gave esBAF inh 23, FXN GAA850 act 3, C2C12 statin 25, MITF act -8 and Wnt act 40*.
For O=C(Nc1nnc(-c2ccc(Cl)cc2)o1)C1CCCCC1 the results were esBAF inh -7, FXN GAA850 act 0, C2C12 statin -1, MITF act 15 and Wnt act -1.
C[C@@H]1CN([C@H](C)CO)C(=O)Cc2cc(NC(=O)CCN3CCOCC3)ccc2O[C@H]1CN(C)Cc1ccccc1 was read as esBAF inh 0 and C2C12 statin -11.
For O=C(Nc1ccc2nc(-c3cccs3)[nH]c2c1)c1ccco1 the results were esBAF inh 83*, FXN GAA850 act 3, C2C12 statin -71 and MITF act 103*.
COc1ccccc1-c1cn(CC[C@@H]2CC[C@H](NS(=O)(=O)c3ccccc3C)[C@H](CO)O2)nn1 was read as esBAF inh -1 and C2C12 statin 5.
`O=C(O)CCC(=O)N1CCN(c2nc3ccccc3s2)CC1` gave esBAF inh 0, FXN GAA850 act 0, MITF act -9 and Wnt act 7.
`COc1ccc(C(=O)c2ccsc2N)cc1` gave FXN GAA850 act 1, MITF act 20 and Wnt act 9.
C(=NOCCc1ccccc1)c1cccnc1 was read as esBAF inh 51*, FXN GAA850 act 7, C2C12 statin 3, MITF act 87* and Wnt act 0.
